Source: PubChem BioAssay (several laboratories)
Candida biofilm: kills Candida albicans biofilms; inhibition, % at 6 µM; C. albicans biofilm + clotrimazole, Alamar Blue; 0.14% of 85,000 active; AID 834;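 active = inhibition above 20%; inactive = inhibition below 20%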;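 note: preformed 24 hr biofilms exposed to compound for 48 hr; 0% = biofilm without compound and 100% = blank killed by clotrimazole plus chlorhexidine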
HePTP inhibitor: blocks human HePTP tyrosine phosphatase; P35236; recombinant HePTP phosphatase activity, OD absorbance; inhibition, % at 20 µM; 0.64% of 110,000 active; AID 521; in the data active = inhibition above about 50%;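 note: plate controls were vehicle for no effect and reference inhibitor for full effect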
FXIa mix inh: inhibitors of human coagulation factor XIa, pooled mixtures. P03951. 0.19% of 62,000 active. inhibition, % at 5 µM. purified FXIa, fluorogenic substrate. AID 680;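 note: each value is inhibition by a whole ten-compound pool holding the compound; 0% = enzyme with no mixture and 100% = wells lacking enzyme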
FXIIa mix inh: inhibitors of human coagulation factor XIIa, pooled mixtures. inhibition, % at 5 µM. purified FXIIa, fluorogenic substrate. 0.2% of 62,000 active;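 note: 0% = enzyme without compound and 100% = no enzyme blank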
TNAP act DEA: activators of human TNAP at intermediate phosphate acceptor | P05186 | purified TNAP, CDP-star luminescence, 100 mM DEA, 30 min; hits give high values; scale: 0 levamisole-inhibited, 1 vehicle-only enzyme | activation factor at 20 µM | 64,000 tested, under 10 active | AID 813;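 active = activation factor of at least 2 at 20 µM, relative to controls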
Target sequence (P05186 whole entry, looked up): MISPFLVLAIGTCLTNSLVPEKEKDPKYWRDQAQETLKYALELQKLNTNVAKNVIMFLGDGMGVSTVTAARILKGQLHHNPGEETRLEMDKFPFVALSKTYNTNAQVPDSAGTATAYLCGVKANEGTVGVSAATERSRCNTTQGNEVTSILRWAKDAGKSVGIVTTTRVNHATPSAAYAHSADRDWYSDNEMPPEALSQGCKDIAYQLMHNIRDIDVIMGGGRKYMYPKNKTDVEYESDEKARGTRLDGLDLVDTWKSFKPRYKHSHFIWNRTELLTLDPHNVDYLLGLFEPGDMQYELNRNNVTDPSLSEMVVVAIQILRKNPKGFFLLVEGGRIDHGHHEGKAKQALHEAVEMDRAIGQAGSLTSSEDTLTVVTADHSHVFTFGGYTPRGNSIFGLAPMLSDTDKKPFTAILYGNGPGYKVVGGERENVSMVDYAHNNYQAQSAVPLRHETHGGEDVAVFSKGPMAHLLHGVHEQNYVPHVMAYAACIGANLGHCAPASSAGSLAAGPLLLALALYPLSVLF
D1 allo mod: allosterically modulates the human D1 dopamine receptor | HEK293 D1, CRE-luciferase, dopamine EC30 potentiation; actives deviate in either direction | 5.9% of 58,000 active | P21728 | AID 641 | B-score at 10 µM;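 active = luminescence count or its row- and column-corrected plate score outside the 99.7% band of the plate's sample wells, on either side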
The depositor's hits bear a star; x = no result shown. Only a selection was taken, and hits are over-represented in it overall. Cut-off read from the data, not from the text of the source, unless noted: active = inhibition above about 20% (passing the limit was not always enough); inactive = the rest.

SMILES	Candida biofilm	HePTP inhibitor	FXIa mix inh	FXIIa mix inh	TNAP act DEA	D1 allo mod
CCOC(=O)CNC(=O)CSc1ncnc2c1cnn2-c1ccc(OC)cc1	3	3	4	8	1	-2.8*
CCc1ccc(NC(=O)c2cc(C)on2)cc1	x	3	8	-19	1	-3.1*
O=C(CSc1cn(CCNC(=O)c2ccccc2)c2ccccc12)NCc1ccco1	22*	-1	16	15	1	-1.6
CC(O)c1nc2ccccc2n1Cc1nnc(-c2ccc(Cl)cc2)o1 (stereo unspecified)	6	-2	-5	6	0.9	-4.6*
COc1ccc(C(=O)OCCN2C(=O)c3ccccc3C2=O)cc1	x	3	-1	7	1	1.2
Nc1nonc1C(=O)NCCNCc1cc(Br)ccc1OCc1ccccc1F	7	-2	7	2	0.9	-3.3*
Cn1c(C(=O)NCCCN2CCN(c3ccc(F)cc3)CC2)cc2c(=O)n(C)c3ccccc3c21	x	15	8	7	0.8	-5.2*
Cn1c(=O)c2c(ncn2CC(=O)NC(c2ccccc2)c2ccccc2)n(C)c1=O	x	-3	x	x	x	x
CSc1nc2ccc3nc(NC(=O)c4ccc(Cl)s4)sc3c2s1	3	x	x	x	x	x
CCSc1nnc(NC(=O)c2cnccn2)s1	8	4	5	5	0.8	-0.22
O=C(O)C1C2CCC(C2)C1C(=O)Nc1nc(-c2ccc(Cl)cc2Cl)cs1 (stereo unspecified)	x	-14	x	x	x	x
COc1ccc2noc3c2c1C(=O)c1ccccc1-3	x	3	7	2	0.8	5*
COc1ccc(OC)c(NC(=O)CN(c2ccc(C)cc2)S(=O)(=O)c2c(C)noc2C)c1	-2	-6	5	1	1	4.6*
CCOC(=O)c1c(-c2ccc(OCC)cc2)csc1N	x	-1	x	x	x	x
O=C(CCCN1C(=O)/C(=C/c2ccc(F)cc2)SC1=S)Nc1ccc(C(=O)O)cc1	x	102*	x	x	x	x
COc1ccc(-c2noc(CCCC(=O)O)n2)cc1	8	11	4	13	1	-5.5*
Cc1ccc(NC(=O)CC2Nc3ccccc3NC2=O)cc1Cl (stereo unspecified)	x	-6	2	10	0.9	0.36
CCOC(=O)c1c(NC(=O)CSc2n[nH]c(CNc3ccccc3)n2)sc(C)c1C	3	x	x	x	x	x
NC1=NC(=O)/C(=C\c2ccc(-c3ccc([N+](=O)[O-])cc3)o2)S1	x	64*	x	x	x	x
O=C(c1ccncc1)N1N=C(C(F)(F)F)CC1(O)c1ccc(Cl)cc1 (stereo unspecified)	x	9	x	x	x	x
Cc1onc(-c2ccccc2)c1C(=O)NCC(C)C	x	103*	x	x	x	x
COc1ccccc1-c1nnc2sc(-c3ccc(N(C)C)cc3)nn12	x	4	1	1	1.3	7.5*
CC1CCCN(c2nc3ccsc3c(=O)s2)C1 (stereo unspecified)	10	-6	4	-2	1	3.8*
COc1ccc(Br)cc1C(=O)Nc1ccc2oc(-c3ccccc3)nc2c1	x	8	x	x	x	x
COc1ccc(/C=N\n2nnc3ccccc32)cc1	x	-1	3	0	0.9	-3.9*
SMILES	Candida biofilm	HePTP inhibitor	FXIa mix inh	FXIIa mix inh	TNAP act DEA	D1 allo mod
CCC(=O)n1/c(=N/C(=N)N)nc(C)c2ccc(C)cc21	x	10	x	x	x	x
Cc1onc(-c2ccccc2)c1C(=O)Nc1ccc([N+](=O)[O-])cc1Br	x	104*	x	x	x	x
CCC(=O)Nc1nc(C)cc(SCC(=O)OC)n1	10	7	21*	-1	0.9	0.0074
CC1CCc2nc(NC(=O)c3ccco3)sc2C1 (stereo unspecified)	8	-8	3	-17	0.9	-7.5*
O=C(COc1ccc2ccccc2c1)NNC(=O)c1ccccc1Cl	x	10	x	x	x	x
CC(NC(=O)c1cccs1)C(c1cccs1)N1CCN(Cc2ccccc2)CC1 (stereo unspecified)	7	12	13	-3	0.9	-2.1*
CN1CCN(C(=O)CCN2C(=O)c3cccc4cccc(c34)C2=O)CC1	x	3	x	x	x	x
O=C1NC(=S)N(c2ccccc2)C(=O)/C1=C/c1ccc(OCc2ccc(Cl)cc2)cc1	x	-3	x	x	x	x
CS(=O)(=O)N1CCN(CC2CC3C=CC2C3)CC1 (stereo unspecified)	0	10	9	-23	0.9	-0.32
O=C(O)C1CC(O)CN1C(=O)Oc1ccccc1 (stereo unspecified)	x	105*	x	x	x	x
CCOC(=O)Cc1nnc(NC(=O)c2ccccc2OC)s1	-1	3	6	8	0.9	-0.73
C=CCc1cccc2cc(C(=O)Nc3ccc(Cl)c(Cl)c3)c(=O)oc12	x	2	x	x	x	x
COc1ccccc1S(=O)(=O)Cc1ccc(C(=O)N2CCCC2)o1	6	4	5	-3	0.8	0.23
